PubChem BioAssay (EPA / NIEHS)
Active and inactive are the calls of the source. How the source made its calls: active means hit-call score of the fitted dose curve at least 0.9, where 1 is the maximum; inactive means score below 0.9.

What was measured:
[1] = target: Bile acid receptor (Homo sapiens) (UniProt Q96RI1); test: ATG_IR1_CIS: Attagene CIS-FACTORIAL HepG2 Assay for human Nuclear Receptor Subfamily 1 Group H Member 4 (NR1H4), IR1 submotif (AID 2282946); settings: IR1 reporter transcription, actives raise or lower the signal
Bile acid receptor (Homo sapiens), sequence (Q96RI1 whole entry, looked up, the tested form may be a part): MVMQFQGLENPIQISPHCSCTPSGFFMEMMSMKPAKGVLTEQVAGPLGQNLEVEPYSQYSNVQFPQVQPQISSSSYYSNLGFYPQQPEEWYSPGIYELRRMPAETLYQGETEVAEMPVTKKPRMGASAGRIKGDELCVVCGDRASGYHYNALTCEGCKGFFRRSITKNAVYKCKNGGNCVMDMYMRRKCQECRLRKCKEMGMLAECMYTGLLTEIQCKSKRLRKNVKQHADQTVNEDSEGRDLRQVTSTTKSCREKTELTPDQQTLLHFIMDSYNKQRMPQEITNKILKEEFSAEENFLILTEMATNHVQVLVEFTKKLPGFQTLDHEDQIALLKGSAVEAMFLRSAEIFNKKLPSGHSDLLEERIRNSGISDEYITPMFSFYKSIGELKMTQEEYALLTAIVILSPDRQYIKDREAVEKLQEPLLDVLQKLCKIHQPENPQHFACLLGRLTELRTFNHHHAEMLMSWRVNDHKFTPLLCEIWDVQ
How it was run: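 Cells (human HepG2) carry transiently transfected cis-promoter reporter transcription units. Compounds are incubated 24 h, total RNA is reverse-transcribed and amplified, and labelled fragments are resolved by capillary electrophoresis. Curves use DMSO as baseline.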

[2] = ATG_GRE_CIS: Attagene CIS-FACTORIAL HepG2 Assay for human Glucocorticoid Response Elements (GRE) (AID 2282947); settings: HepG2 GRE cis-reporter, Attagene multiplex mRNA; actives raise or lower the signal
How it was run: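 Transient MRTU transfection of human HepG2 liver cells; cis-regulated reporters report endogenous factors. 24 h dosing → RNA isolation → RT-PCR → 6-FAM primer extension → HpaI cut → CE fragment analysis. Bidirectional fit, DMSO negative control.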

[3] = ATG_ISRE_CIS: Attagene CIS-FACTORIAL HepG2 Assay for human Interferon Regulatory Factor 1 (IRF1) binding to an Interferon-Stimulated Response Element (ISRE) (AID 2282948); settings: HepG2 ISRE cis-reporter (Attagene), mRNA transcription readout; actives raise or lower the signal
How it was run: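 Cell-based cis-reporter assay; HepG2; 24 h exposure; reporter mRNA by RT-PCR plus capillary electrophoresis fluorescence; activity in either direction scored relative to DMSO.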

[4] = ATG_M_32_CIS: Attagene CIS-FACTORIAL HepG2 Assay for M32 Transcription Factor (Internal Marker) (AID 2282949); settings: HepG2 Attagene cis-factorial M32 reporter, mRNA; actives raise or lower the signal;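 further: background control marker of the multiplexed CIS panel rather than a real target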
How it was run: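 Fluorescent capillary electrophoresis peaks of HpaI-digested, FAM-labelled RT-PCR reporter products give the signal. Source: transiently transfected human liver HepG2 cells, 24 h after chemical dosing; bidirectional fitting against DMSO.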

[5] = ATG_M_06_CIS: Attagene CIS-FACTORIAL HepG2 Assay for M06 Transcription Factor (Internal Marker) (AID 2282950); settings: HepG2 Attagene CIS-FACTORIAL M06 internal marker reporter; actives raise or lower the signal
How it was run: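 Internal background marker within multiplexed cis-reporter HepG2 system. Cells transiently transfected, dosed 24 h; reporter mRNA measured by RT-PCR, HpaI digestion and capillary electrophoresis. Bidirectional fit relative to DMSO.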

[6] = target: Hypoxia-inducible factor 1-alpha (Homo sapiens) (UniProt Q16665); test: ATG_HIF1a_CIS: Attagene CIS-FACTORIAL HepG2 Assay for human Hypoxia Inducible Factor 1 (HIF1A) (AID 2282951); settings: HepG2 Attagene cis-factorial HIF1a reporter transcription; actives raise or lower the signal
Hypoxia-inducible factor 1-alpha (Homo sapiens), sequence (Q16665 whole entry, looked up): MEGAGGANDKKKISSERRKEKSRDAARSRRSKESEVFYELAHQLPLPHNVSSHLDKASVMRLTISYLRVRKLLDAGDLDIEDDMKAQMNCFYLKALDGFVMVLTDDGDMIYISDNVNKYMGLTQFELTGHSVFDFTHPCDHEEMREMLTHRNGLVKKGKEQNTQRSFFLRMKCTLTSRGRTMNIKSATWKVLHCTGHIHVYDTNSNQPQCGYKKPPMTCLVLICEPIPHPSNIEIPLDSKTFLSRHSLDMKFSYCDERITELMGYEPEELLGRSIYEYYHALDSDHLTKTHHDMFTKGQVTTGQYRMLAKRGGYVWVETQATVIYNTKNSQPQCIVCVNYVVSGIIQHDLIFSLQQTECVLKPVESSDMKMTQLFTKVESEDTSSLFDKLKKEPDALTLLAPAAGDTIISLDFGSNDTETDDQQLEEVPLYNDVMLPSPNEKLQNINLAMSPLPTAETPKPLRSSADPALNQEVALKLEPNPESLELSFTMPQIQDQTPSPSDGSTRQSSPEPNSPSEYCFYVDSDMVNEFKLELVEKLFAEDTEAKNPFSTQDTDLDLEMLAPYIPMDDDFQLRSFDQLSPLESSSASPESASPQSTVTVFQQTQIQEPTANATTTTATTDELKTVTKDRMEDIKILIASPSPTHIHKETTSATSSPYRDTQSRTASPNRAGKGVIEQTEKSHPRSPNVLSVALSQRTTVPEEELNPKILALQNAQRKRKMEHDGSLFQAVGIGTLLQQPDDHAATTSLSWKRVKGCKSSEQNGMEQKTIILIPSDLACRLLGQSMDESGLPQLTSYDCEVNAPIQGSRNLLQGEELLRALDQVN
How it was run: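 Endogenous-TF cis reporter readout, human HepG2 cells, 24 h incubation; mRNA detected via RT-PCR and capillary electrophoresis fluorescence; DMSO-normalised bidirectional fitting.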

[7] = target: Hepatocyte nuclear factor 6 (Homo sapiens) (UniProt Q9UBC0); test: ATG_HNF6_CIS: Attagene CIS-FACTORIAL HepG2 Assay for human Hepatocyte Nuclear Factor 6 (HNF6) (AID 2282952); settings: HepG2 Attagene cis-factorial HNF6 reporter transcription; actives raise or lower the signal
Hepatocyte nuclear factor 6 (Homo sapiens), sequence (Q9UBC0 whole entry, looked up): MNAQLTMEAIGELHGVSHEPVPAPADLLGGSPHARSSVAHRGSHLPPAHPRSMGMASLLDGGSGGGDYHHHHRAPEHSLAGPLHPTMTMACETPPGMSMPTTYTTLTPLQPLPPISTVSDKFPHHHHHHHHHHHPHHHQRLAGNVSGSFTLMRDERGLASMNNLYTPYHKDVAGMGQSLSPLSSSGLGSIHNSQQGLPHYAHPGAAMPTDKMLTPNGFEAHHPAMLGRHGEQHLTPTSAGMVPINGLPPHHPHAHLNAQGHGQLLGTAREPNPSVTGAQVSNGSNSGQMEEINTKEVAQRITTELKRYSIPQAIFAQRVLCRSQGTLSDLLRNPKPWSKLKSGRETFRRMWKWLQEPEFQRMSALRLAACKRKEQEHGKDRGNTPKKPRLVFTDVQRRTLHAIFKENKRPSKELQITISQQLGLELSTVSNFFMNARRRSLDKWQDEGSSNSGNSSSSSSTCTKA
How it was run: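 Cells are HepG2 carrying transiently transfected cis-promoter reporter units. Treatment lasts 24 h, after which reporter transcripts are reverse-transcribed, amplified, FAM-labelled and sized by capillary electrophoresis. DMSO serves as baseline.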

[8] = target: Heat shock factor protein 1 (Homo sapiens) (UniProt Q00613); test: ATG_HSE_CIS: Attagene CIS-FACTORIAL HepG2 Assay for human Heat Shock Transcription Factor 1 (HSE) (AID 2282953); settings: HepG2 HSE cis-reporter, Attagene RNA transcription; actives raise or lower the signal
Heat shock factor protein 1 (Homo sapiens), sequence (Q00613 whole entry, looked up): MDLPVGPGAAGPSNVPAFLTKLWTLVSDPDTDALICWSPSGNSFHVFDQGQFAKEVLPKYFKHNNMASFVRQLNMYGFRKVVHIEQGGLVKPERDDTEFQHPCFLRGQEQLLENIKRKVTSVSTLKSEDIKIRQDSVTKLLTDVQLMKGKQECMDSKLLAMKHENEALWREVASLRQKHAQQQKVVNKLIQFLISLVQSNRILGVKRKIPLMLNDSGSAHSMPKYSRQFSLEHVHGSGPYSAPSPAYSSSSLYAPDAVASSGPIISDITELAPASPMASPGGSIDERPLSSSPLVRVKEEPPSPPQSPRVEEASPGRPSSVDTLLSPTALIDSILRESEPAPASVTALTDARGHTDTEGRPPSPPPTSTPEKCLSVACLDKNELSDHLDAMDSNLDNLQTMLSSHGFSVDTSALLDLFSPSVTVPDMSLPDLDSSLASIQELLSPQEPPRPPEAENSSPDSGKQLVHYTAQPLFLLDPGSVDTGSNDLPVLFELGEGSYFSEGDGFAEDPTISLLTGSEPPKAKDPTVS
How it was run: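 HepG2 cells transfected with cis-promoter reporter units sensing endogenous transcription factor activity; reporter mRNA quantified 24 h post-dose by RT-PCR and capillary electrophoresis of 6-FAM-labelled products. Bidirectional fitting against DMSO.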

[9] = ATG_MRE_CIS: Attagene CIS-FACTORIAL HepG2 Assay for human Metal Responsive Element (MRE) (AID 2282954); settings: HepG2 MRE cis-reporter transcription, Attagene multiplex; actives raise or lower the signal
How it was run: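 Transient MRTU transfection of HepG2 (FuGene 6); 24 h dosing; total RNA → oligo(dT) RT, PCR, 6-FAM primer extension, HpaI cut, CE. Bidirectional fit vs DMSO.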

[10] = ATG_PBREM_CIS: Attagene CIS-FACTORIAL HepG2 Assay for human Phenobarbital-responsive Enhancer Module (PBREM) (AID 2282955); settings: HepG2 PBREM cis-reporter, Attagene multiplexed transcription; actives raise or lower the signal
How it was run: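 Readout: reporter mRNA, fluorescent RT-PCR fragments separated by capillary electrophoresis. System: HepG2 transiently transfected with cis-regulated reporter units. Exposure: 24 h. Analysis: bidirectional, DMSO baseline.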

Measured: AC50

Cc1c(Cl)cccc1[N+](=O)[O-]
not listed: [10]
inactive: all other assays above

CC(C)(C)c1ccc(C(=O)O)cc1
not listed: [10]
inactive: all other assays above

COc1cccc(OC)c1O
inactive: all assays above

CCCCCCCCC=CCCCCCCCC1=NCCN1CCO
active: [1] 26.1 µM | [3] 189 µM
inactive: all other assays above

CC(=O)CC(=O)Nc1ccccc1
active: [6] 24.2 µM
not listed: [10]
inactive: all other assays above

CCc1cc(Cc2cc(CC)cc(C(C)(C)C)c2O)c(O)c(C(C)(C)C)c1
active: [3] 17.4 µM | [6] 16.7 µM | [8] 18.5 µM | [9] 18.1 µM
inactive: all other assays above

CCC(C)c1cc([N+](=O)[O-])cc([N+](=O)[O-])c1OC(=O)OC(C)C (stereo not drawn)
active: [1] 27.4 µM | [3] 24.3 µM | [4] 49.2 µM | [8] 26.6 µM | [9] 34.8 µM
inactive: all other assays above

CCCCC(CC)COC(=O)c1ccc(O)cc1 (stereo not drawn)
not listed: [10]
inactive: all other assays above

[Cl][Au]([Cl])[Cl]
not listed: [10]
inactive: all other assays above

CCCCN(CCCC)C(=O)N(CCCC)CCCC
inactive: [3] | [4] | [5]
active: [1] 24.5 µM | [2] 48.3 µM | [6] 54.8 µM | [7] 53.7 µM | [8] 52.2 µM | [9] 8.86 µM | [10] 58.9 µM

CC(=O)Nc1ccc(C(=O)CCl)cc1
active: [1] 33.4 µM | [3] 6.86 µM | [9] 16.1 µM
not listed: [10]
inactive: all other assays above

CS(C)=O
not listed: [10]
inactive: all other assays above
